GPR151 ag: activates the human receptor GPR151; Q8TDV0; PathHunter beta-arrestin GPR151 cells, luminescence; activation, % at 11.2 µM; 650,000 compounds, 1% hits; in the data active = activation above about 4.9%
Target sequence (Q8TDV0 whole entry, looked up): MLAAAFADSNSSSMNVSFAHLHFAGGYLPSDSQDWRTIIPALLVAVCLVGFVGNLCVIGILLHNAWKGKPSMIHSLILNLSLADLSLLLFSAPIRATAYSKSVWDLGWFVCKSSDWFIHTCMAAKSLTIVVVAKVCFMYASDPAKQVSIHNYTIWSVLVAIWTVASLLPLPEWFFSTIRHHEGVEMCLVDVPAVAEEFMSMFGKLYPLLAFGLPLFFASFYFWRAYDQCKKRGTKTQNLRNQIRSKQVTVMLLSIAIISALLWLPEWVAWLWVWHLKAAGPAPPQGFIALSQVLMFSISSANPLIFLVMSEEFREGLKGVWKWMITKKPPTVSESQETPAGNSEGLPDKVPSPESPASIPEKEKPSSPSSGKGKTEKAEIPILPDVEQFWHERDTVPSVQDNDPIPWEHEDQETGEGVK
FBW7 act: human FBW7 E3 ligase activation, primary screen; 650,000 compounds, 0.13% hits; AlphaScreen FBW7–phospho-cyclin E peptide binding, activator screen; normalized activity (activation), % at 26.1 µM; in the data active = normalized activity above about 1.9%;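 also: purified mutant Fbw7 with reduced substrate affinity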
TEAD-YAP inh: TEAD-YAP interaction inhibition | HEK-TIYL cells, TEAD-Gal4/YAP UAS-luciferase luminescence | inhibition, % at 9.12 µM | 640,000 compounds, 1.4% hits | AID 1259422; in the data active = inhibition above about 32%
MITF primary: inhibitors of human MITF. AlphaScreen MITF homodimerization, bead proximity signal. 650,000 compounds, 0.91% hits. inhibition, % at 2.6 µM; in the data active = inhibition above about 50%
Each line names hits and unclear results; the compound was inactive in the other large screens. Most compounds without a hit are left out; they make up all but 3.5% or so of the library.

CCOc1ccc(C(=O)Nc2ccc3oc(-c4ccc(Cl)c(Cl)c4)nc3c2)cc1	none
COc1cccc(C(=O)Nn2c(-c3ccc(C(C)(C)C)cc3)nc3ccccc3c2=O)c1	TEAD-YAP inh 42
CCC(O)C1CCN(C(=O)CN2Cc3ccccc3OC(c3ccccc3F)C2)CC1 (centres undefined)	none
O=C(O)c1cccc(NC(=S)N/N=C/c2cc([N+](=O)[O-])ccc2O)c1	TEAD-YAP inh 40
C=CCCNS(=O)(=O)c1ccc(Cl)cc1	none
Cc1cccc(N2CCN(C(=O)c3ccccc3)CC2)c1C	none
CS(=O)(=O)N(CC(=O)Nc1ccccc1F)c1ccc2c(c1)OCO2	none
OC1CCC(Nc2nccn3c(-c4ccc5c(c4)OCO5)cnc23)CC1 (centres undefined)	FBW7 act 1.9
COc1ccc(CCN2C(=O)c3ccc(Oc4ccc([N+](=O)[O-])cc4)cc3C2=O)cc1OC	none
O=C(Nc1c2c(nn1-c1ccc(F)cc1)CS(=O)C2)c1cccc(C(F)(F)F)c1 (centres undefined)	none
CCCCC1=NN(C(=O)C(=O)Nc2ccc(Br)cc2)C(O)(C(F)(F)F)C1 (centres undefined)	none
O=C(N/N=C/c1c2ccccc2cc2ccccc12)C(=O)NC1CC1	TEAD-YAP inh 56.9
COc1cccc(CN2CCC(C(=O)NC(C)C)CC2)c1	none
Cc1cc(C)nc(/N=C(\N)Nc2ccccc2-c2ccccc2)n1	TEAD-YAP inh 43
CC(Oc1ccccc1Br)C(=O)N/N=C/c1cc([N+](=O)[O-])ccc1O (centres undefined)	none
CC(C)(C)c1ccc(C(=O)Nc2ccccn2)cc1	TEAD-YAP inh 84.0
CCOC(=O)C1CCCN(C(=O)C2CC(CCc3ccccc3)=NO2)C1 (centres undefined)	none
CSc1ccc(-c2ccc3c(c2)CC(CNC(=O)CCn2cncn2)O3)cc1 (centres undefined)	none
CC(C)N(CCNc1nc(NCCCN2CCCC2=O)nc2c1ncn2-c1ccsc1)C(C)C	none
CC(C)c1ccc2nc3sc(C(=O)Nc4nccs4)c(N)c3cc2c1	TEAD-YAP inh 66
C#CCN(C)C(=O)c1c(C)nc2sccn12	FBW7 act 1.9
COc1ccc(/C=C(/NC(=O)c2ccc(Br)cc2)C(=O)NCC(=O)O)cc1	none
COc1ccc(-n2cnc3nc(C)c(C(C)=O)c(-c4ccccc4)c32)cc1	none
CCOC(=O)c1c(NC(=O)CCSc2nnc3ccccn23)sc2c1CCCC2	none
CCOc1cc2c(cc1OCC)C(c1ccc(OC)c(OC)c1Cl)NCC2 (centres undefined)	none
CCOC(=O)CC(=O)CSc1nc2ccsc2c(=O)n1Cc1ccc(C)cc1	none
COCCCn1c(C)cc(C(=O)CSc2ncnc3sccc23)c1C	TEAD-YAP inh 43.3
CN(C)CCNC(=O)c1ccc(S(=O)(=O)c2ccc(Br)cc2)c([N+](=O)[O-])c1	TEAD-YAP inh 55
CCCCOC(=O)CSC1=C(C#N)C(c2cccc(Cl)c2)CC(=O)N1 (centres undefined)	TEAD-YAP inh 45
Oc1ccc(-c2csc3nc(-c4ccccc4)nn23)c(O)c1	TEAD-YAP inh 34.4
Cc1ccc2nc(C)c(C(=O)N3CCCC3)n2c1	none
COc1ccc(-n2nc(C(=O)NCC(=O)N3CCC(Cc4ccccc4)CC3)c3ccccc3c2=O)cc1	TEAD-YAP inh 33
OCc1cccc(-c2cnn3c(N4CCC[C@H]4CO)ccnc23)c1	TEAD-YAP inh 66
Cn1c(=O)[nH]c(=O)c2c1nc(NN)n2CCO	none
CCOc1ccccc1NC(=O)C(=O)NC1CCCC1	none
O=C(O)c1ccc(NCc2ccc(Cl)cc2)c([N+](=O)[O-])c1	TEAD-YAP inh 38
CCc1ccc(NC2=NC(C(=O)Nc3ccc(Cl)cc3Cl)CC(=O)N2)cc1 (centres undefined)	none
Oc1ccc(CN2CCN(c3ccccc3F)CC2)c2cccnc12	none
CC(=O)NC(c1ccc2c(c1)OCO2)c1cc([N+](=O)[O-])c2cccnc2c1O (centres undefined)	MITF primary 68
COc1ccc(-c2cc3nc(C)c(CCC(=O)O)c(C)n3n2)c(OC)c1	TEAD-YAP inh 38.6
Cc1ccc(/C=C2/SC(=S)N(CCCCCC(=O)O)C2=O)o1	TEAD-YAP inh 38.7
Cc1cccc(NC(=O)c2ccc3c(c2)OCCO3)n1	none
CC(C(=O)Nc1ccccn1)N1Cc2ccccc2C1=O (centres undefined)	TEAD-YAP inh 48
COc1cc(NC(=S)NC(=O)/C=C/c2ccco2)ccc1NC(=O)c1ccco1	TEAD-YAP inh 49
CCCNc1ccc2ncc(-c3ccc(O)c(OC)c3)n2n1	TEAD-YAP inh 71
COc1cc(/C=C2/C(=O)NC(=O)N(Cc3ccco3)C2=O)ccc1OCC(=O)O	MITF primary 77
Cc1ccc(-n2c(-c3ccco3)n[nH]c2=S)cc1C	none
COc1cc(N2C(=O)NC(=O)/C(=C\c3ccc(N(C)C)cc3)C2=O)cc(OC)c1OC	FBW7 act 2.5
